# Reference: PubChem BioAssay (NCATS)
# Where “and” joins values, the source holds several entries; their conditions need not be identical. Equal entries are not always repeated. Results filed as inconclusive are left out. A number with no mark means an inactive call. Calls of active or inactive are those of the source. Calls follow the shape of the dose curve; as a rule, active = well fitted inhibition curve with a large enough effect in the repeat runs; inconclusive = weak or mixed curves; inactive = no such curve, though single readings can be large or run the other way. Non-standard residues stand in square brackets, D forms with d. Residues, ends and D or L forms follow the SMILES beside them. Peptide text beside a SMILES is read from it. *: point of attachment. Sta = CC(C)C[C@H](N)[C@@H](O)CC(=O)O; Isovaleryl = CC(C)CC(=O)*
# Biological target: Cytochrome P450 2C9 (Homo sapiens) (UniProt P11712)
# Sequence (P11712 whole entry, looked up): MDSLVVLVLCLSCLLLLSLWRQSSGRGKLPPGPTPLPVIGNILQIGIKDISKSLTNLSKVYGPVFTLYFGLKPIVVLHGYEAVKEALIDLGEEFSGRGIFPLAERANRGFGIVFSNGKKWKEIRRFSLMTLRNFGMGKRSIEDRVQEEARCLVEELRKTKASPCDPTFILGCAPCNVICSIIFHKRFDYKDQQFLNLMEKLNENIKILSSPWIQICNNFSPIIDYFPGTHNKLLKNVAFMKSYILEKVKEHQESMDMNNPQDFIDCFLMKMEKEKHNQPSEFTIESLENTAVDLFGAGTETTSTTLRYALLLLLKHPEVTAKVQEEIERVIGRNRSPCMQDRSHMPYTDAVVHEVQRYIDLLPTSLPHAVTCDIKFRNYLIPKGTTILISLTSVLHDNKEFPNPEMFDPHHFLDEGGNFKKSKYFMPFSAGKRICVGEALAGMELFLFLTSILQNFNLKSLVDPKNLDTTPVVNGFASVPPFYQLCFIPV
# Experiment: Cytochrome P450 family 2 subfamily C member 9 (CYP2C9) small molecule antagonists: luciferase biochemical (cell-free) qHTS assay (AID 1645842); also: nearly all actives have a fitted effect of over 55% in size
# Details: P450-Glo CYP2C9 enzyme assay, luciferin luminescence; series mostly up to 57.4 µM; activity change, negative = inhibition: at the top concentration
# Experimental: National Center for Advancing Translational Sciences [NCATS] Assay Overview: Cytochrome P450 (CYP) enzymes are membrane-bound hemeproteins that play a key role in metabolism of drugs and xenobiotics. Assaying the effect of chemicals on CYP isozymes is useful to minimize the adverse drug reactions and toxicities in drug development process. Chemical compounds were tested for their effect on CYP enzyme activities by using P450-Glo (TM) screening systems (Promega Corporation, Madison, WI). These systems provide a luminescent method containing proluciferin substrates and are converted to luciferin products by CYP isozymes. The luciferin products formed are detected with a luciferin detection reagent, and the amount of light produced is proportional to CYP activity. P450-Glo (TM) CYP2C9 screening system (Catalog. No. V9790) was used to detect the compounds that interfere in CYP2C9 activity.
# Assay Protocol Summary: Two ul of enzyme-substrate mix supplemented with 0.4% Bovine Serum Albumin was dispensed into medium binding white/solid 1536-well plates (Greiner Bio-One North America Inc., Monroe, NC) using a Flying Reagent Dispenser (FRD, Aurora Discovery, San Diego, CA). […] The assay plates were incubated at room temperature for 10 min. Then 2 ul of NADPH regeneration solution was added to each well of the assay plates using an FRD and incubated at 37C for 1 h. The reaction was stopped by adding 4 ul of detection reagent using an FRD and after 20 min incubation at room temperature, the luminescence signal was measured using a ViewLux plate reader (Perkin Elmer, Shelton, CT). Data were expressed as relative luminescence units.
# % is scaled to controls: 0 for no effect and ±100 for the full control effect; potency is read from the fitted curve at half-maximal effect.
SMILES,"activity change, negative = inhibition",Potency
N=C(N=C(N)N)N1CCOCC1,4.08%,–
CCC(C)(Oc1ccc(C2(c3ccc(OC(C)(CC)C(=O)O)cc3)CCCCC2)cc1)C(=O)O (stereo not given),24%,–
CC1Cc2ccccc2N1NC(=O)c1ccc(Cl)c(S(N)(=O)=O)c1 (stereo not given),-19.8%,–
O=C(OC1C[C@H]2CC[C@@H](C1)[N+]21CCCC1)C(O)(c1ccccc1)c1ccccc1 (stereo not given in full),7.35%,–
Cc1cc(C2CCCCC2)n(O)c(=O)c1,8.25%,–
CC(C)[C@H](N)C(=O)OCCOCn1cnc2c(=O)[nH]c(N)nc21,–,inactive
CS(=O)(=O)OCCCCOS(C)(=O)=O,1.96%,–
O=C(NCC1CCCCN1)c1cc(OCC(F)(F)F)ccc1OCC(F)(F)F (stereo not given),-19.2%,–
NC(=NCc1ccccc1)NC(=O)c1nc(Cl)c(N)nc1N,-6.95%,–
CCC[C@@H]1C[C@@H](C(=O)N[C@@H]([C@H]2O[C@H](SC)[C@H](O)[C@@H](O)[C@H]2O)[C@@H](C)O)N(C)C1,1.2%,–
COC1=C(OC)C(=O)C(CCCCCCCCCCO)=C(C)C1=O,–,7.76 µM (active)
O=C(O)CCNC(=O)c1ccc(N=Nc2ccc(O)c(C(=O)O)c2)cc1,5.41%,–
O=C(NOCC1CC1)c1ccc(F)c(F)c1Nc1ccc(I)cc1Cl,–,0.617 µM (active)
CCCCN(CCCC)CCC(O)c1cc2c(Cl)cc(Cl)cc2c2cc(C(F)(F)F)ccc12 (stereo not given),-22.2%,–
CN(C)c1ccc(O)c2c1C[C@H]1C[C@H]3[C@H](N(C)C)C(=O)C(C(N)=O)=C(O)[C@@]3(O)C(=O)C1=C2O,0.752%,–
N=C(N)c1ccc2cc(OC(=O)c3ccc(N=C(N)N)cc3)ccc2c1,6.6%,–
Cc1nc2n(c(=O)c1CCN1CCC(c3noc4cc(F)ccc34)CC1)CCCC2,11.3%,–
CC(C)c1ccc2oc3nc(N)c(C(=O)O)cc3c(=O)c2c1,–,13.8 µM (active)
Cc1cc2c(s1)Nc1ccccc1N=C2N1CCN(C)CC1,–,inactive
COc1ccc(C2(C#N)CCC(C(=O)O)CC2)cc1OC1CCCC1 (stereo not given),-15.7%,–

SMILES,"activity change, negative = inhibition",Potency
C=CCc1cc(OC)c(O)c(C(=O)NCCO)c1,–,inactive
CN(C)C(=O)COC(=O)Cc1ccc(OC(=O)c2ccc(N=C(N)N)cc2)cc1,11.1%,–
CCN(CC)CCOc1ccc(Cc2ccccc2)cc1,5.14%,–
CC(C)CC(=O)N[C@H](C(=O)N[C@H](C(=O)N[C@@H](CC(C)C)[C@@H](O)CC(=O)N[C@@H](C)C(=O)N[C@@H](CC(C)C)[C@@H](O)CC(=O)O)C(C)C)C(C)C (Isovaleryl-VV[Sta]A[Sta]-OH),29.9%,–
Cc1c(OCC(F)(F)F)ccnc1CS(=O)c1nc2ccccc2[nH]1 (stereo not given),–,15.5 µM (active) and 13.5 µM (active)
O=C(O)c1cccc(-c2noc(-c3ccccc3F)n2)c1,–,1.55 µM (active)
c1cnc2cc3c(cc2n1)C1CNCC3C1,-1.97%,–
CCCCc1ccc2nc(NC(=O)OC)[nH]c2c1,6.21%,–
Nc1ncn([C@H]2C[C@H](O)[C@@H](CO)O2)c(=O)n1,7.83%,–
CN1CCC(=C2c3ccccc3CCc3sccc32)CC1,-5.56%,–
Cc1cccc(CN2CCN(C(c3ccccc3)c3ccc(Cl)cc3)CC2)c1 (stereo not given),–,11 µM (active)
Cn1c(NCCN(CCO)CCCc2ccc([N+](=O)[O-])cc2)cc(=O)n(C)c1=O,3.99%,–
COC(=O)[C@H](Cc1ccccc1)NC(=O)[C@@H](N)CC(=O)O (H-Asp-Phe-OMe),3.61%,–
O=C(c1ccccc1)c1ccc2n1CCC2C(=O)O (stereo not given),-7.71%,–
Cc1cccc(C)c1OCC(=O)N[C@@H](Cc1ccccc1)[C@@H](O)C[C@H](Cc1ccccc1)NC(=O)[C@H](C(C)C)N1CCCNC1=O,–,17.4 µM (active)
CCCc1cc(=O)[nH]c(=S)[nH]1,-6.94%,–
Cc1cc(=O)oc2cc(O)ccc12,78.5%,–
NNc1nncc2ccccc12,3.11% [at 23.9 µM],–
CCCCC(CC)COC(=O)C(C#N)=C(c1ccccc1)c1ccccc1 (stereo not given),–,1.1 µM (active) and 3.01 µM (active)
S=c1nc[nH]c2nc[nH]c12,–,19.5 µM (active)
